Columns and labels:
Experiment in all cases: PBM binding z-score (relative to random genomic background probes); higher = stronger binding; sequences stand for … in GC…GCGATTGACAGCGTAGAATGAAGG
[1] = test system: FXR:RXRa (NR concentration 270 nM, RXRa partner concentration 90 nM)
Method in brief: (§1)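 The probes on custom Agilent 4×180K protein-binding microarrays were double-stranded, with 34-nt variable regions bearing direct-repeat seeds, single-nucleotide variants, half-site ablations and random human genomic background sequences. Incubation lasted 1 h with ligand-free nuclear receptor dimers in PBS pH 7.4, 2% milk, 0.02% Triton X-100, 1 mM DTT, 0.2 mg/mL BSA and 0.4 mg/ml salmon testes DNA. Antibodies against each partner (one per run) detected bound dimers, and fluorescence scans were regression-normalized. Binding z-scores take the random background probes as reference.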

[2] = test system: LXRa:RXRa (NR concentration 270 nM, RXRa partner concentration 90 nM)
Method in brief: as §1

[3] = test system: LXRa homodimer (NR concentration 270 nM)
Method in brief: as §1

[4] = test system: LXRb:RXRa (NR concentration 270 nM, RXRa partner concentration 90 nM)
Method in brief: as §1

[5] = test system: LXRb homodimer (NR concentration 270 nM)
Method in brief: as §1

[6] = test system: PPARa:RXRa (NR concentration 270 nM, RXRa partner concentration 90 nM)
Method in brief: as §1

[7] = test system: PPARg:RXRa (NR concentration 180 nM, RXRa partner concentration 90 nM)
Method in brief: as §1

[8] = test system: PPARg:RXRa 270nM:90nM, anti-RXR (NR concentration 270 nM, RXRa partner concentration 90 nM)
Method in brief: as §1

[9] = test system: PPARg:RXRa 30nM:10nM, anti-RXR (NR concentration 30 nM, RXRa partner concentration 10 nM)
Method in brief: as §1

[10] = test system: PPARg:RXRa 90nM:30nM, anti-RXR (NR concentration 90 nM, RXRa partner concentration 30 nM)
Method in brief: as §1

[11] = test system: PPARg:RXRa DBDmut IVT, anti-RXR (DBD mutation: RXRa K156A/R161A, NR concentration 270 nM, RXRa partner concentration 90 nM)
Method in brief: as §1

[12] = test system: PPARg:RXRa IVT, anti-PPARg (NR concentration 270 nM, RXRa partner concentration 90 nM)
Method in brief: as §1

[13] = test system: PPARg DBDmut:RXRa IVT, anti-PPARg (DBD mutation: PPARg1 K132A/R137A, NR concentration 270 nM, RXRa partner concentration 90 nM)
Method in brief: as §1

[14] = test system: PPARg DBDmut IVT, anti-PPARg (DBD mutation: PPARg1 K132A/R137A, NR concentration 270 nM)
Method in brief: as §1

[15] = test system: PPARg homodimer (NR concentration 180 nM)
Method in brief: as §1

[16] = test system: PXR:RXRa (NR concentration 270 nM, RXRa partner concentration 90 nM)
Method in brief: as §1

[17] = test system: PXR homodimer (NR concentration 270 nM)
Method in brief: as §1

[18] = test system: RARa:RXR (NR concentration 270 nM, RXRa partner concentration 90 nM)
Method in brief: as §1

[19] = test system: RARa homodimer (NR concentration 270 nM)
Method in brief: as §1

[20] = test system: RARb:RXRa (NR concentration 270 nM, RXRa partner concentration 90 nM)
Method in brief: as §1

Sequence	PBM binding z-score [1]	PBM binding z-score [2]	PBM binding z-score [3]	PBM binding z-score [4]	PBM binding z-score [5]	PBM binding z-score [6]	PBM binding z-score [7]	PBM binding z-score [8]	PBM binding z-score [9]	PBM binding z-score [10]	PBM binding z-score [11]	PBM binding z-score [12]	PBM binding z-score [13]	PBM binding z-score [14]	PBM binding z-score [15]	PBM binding z-score [16]	PBM binding z-score [17]	PBM binding z-score [18]	PBM binding z-score [19]	PBM binding z-score [20]
TCTCGGAGGACCCGAAGGTCAGAGCTTTCCAGAG	0.805	0.637	-0.12	0.902	-1.45	1.69	0.0649	1.18	1.64	1.63	0.809	-0.16	-1.17	-1.31	0.165	1.42	-0.264	1.89	-0.281	2.35
AGAACGAGGGAACGCTGAGTTGATAGCAGAGTAG	-0.288	-0.46	-0.611	-0.674	-0.803	-0.499	0.464	-0.265	-0.0206	-0.332	0.157	0.0104	-0.0244	-0.171	-0.732	-0.323	-0.229	-0.613	0.201	-0.517
TCATATAGGTAAAGGTGAAAGTGGAACGATATGA	0.702	1.31	-0.0893	1.28	-0.406	3.54	4.42	4.97	4.56	5.14	3.98	4.19	1.25	1.26	1.46	1.17	0.224	2.26	0.548	2.13
TGTAGTTGGTCACGGAGGTCACACACGACGGGTA	3.41	3.44	2.52	3.09	0.847	3.87	3.72	3.52	1.51	2.93	0.726	3.95	0.96	0.805	2.4	4.14	0.948	4.35	0.915	3.87
GCGACTGGGGCATCAGCAGGTTACCTTAACTTAA	-0.0462	-0.17	-0.509	0.761	-0.96	1.16	0.496	0.878	-0.313	0.578	3.64	3.03	-1.1	-0.949	0.152	0.367	-0.375	0.558	-0.549	0.828
GGAACGCGGGCAAAGTTGATAGCATCTGTCGACG	-0.48	-0.465	-0.736	-0.893	-0.943	1.67	2.51	4.63	1.85	4.06	0.331	0.502	-0.831	-0.512	-0.0903	-0.43	-0.509	0.0758	-0.689	0.414
CTCGAAAGGTCGTGCTCAGGCGAGTATACCAAAC	5	3.56	-0.183	2.93	-0.132	5.03	2.05	3.49	0.448	1.95	0.449	1.53	0.141	-0.559	0.928	2.68	-0.312	3.16	-0.0786	3.98
TCTATTAGTTGAAGGGCAACCGTCGAGTCCGTTT	0.742	0.933	0.368	0.792	0.191	0.493	-0.355	2.08	3.65	2.84	2.35	0.992	0.699	1.21	0.883	0.735	0.911	0.24	1.09	1.63
CGTCCAAGGTCAAGTTCAGTGAAAGAGACTCGAA	8.18	5.89	2.13	4.76	2.42	5.94	5.62	5.92	2.3	4.88	2.98	3.88	1.06	-0.344	3.64	5.19	3.9	5.39	2.56	5.66
CCTTTCGGGTCAAGGTTATAGCACGGGTGGTACG	5.72	3.85	0.197	3.11	0.545	5.06	4	5.1	1.91	4.2	1.96	3.48	0.691	0.648	2.93	3.67	0.171	4.51	0.494	4.3
CGAACTATGTCATTGACAGGACAGTGAATAGTAA	-0.339	-0.306	-0.302	0.00263	-0.414	0.765	0.677	0.347	0.272	0.497	3.29	2.17	0.536	1.15	0.302	0.0899	0.452	0.317	0.439	0.614
GGAACGAGGGCAAAGCTGATAGCATCTGTCGACG	0.392	0.366	-0.605	-0.126	-0.711	1.68	1.5	1.78	0.251	1.17	4.19	2.81	0.774	-0.247	0.0511	0.048	-0.0388	0.0386	-0.822	1.99
TAGCCTAGTTCATTGGGCCAGTATAGTACGCATC	-0.0548	0.147	-0.141	0.139	-0.687	0.81	0.461	0.538	-0.446	0.253	1.48	1.68	-0.38	-0.291	-0.325	0.756	0.651	-0.0581	-0.777	1.17
ATATGTAGGTTATCTGGTCATTCAGTTTGCGCAT	1.2	1.28	1.15	1.21	0.901	3.58	5.56	4.79	2.32	4.3	7.43	7.03	4.79	3.41	2.41	1.26	1.14	0.738	1.75	1.42
